Molecules are shown by their SMILES. Compounds without any hit were thinned out: in the full panel of roughly 79,000, 15% have a hit. Calls of active or inactive are those of the source. Cut-off read from the data, not from the text of the source: active = growth inhibition above about 70%; inactive = the rest.

A short description of this assay: NCI Yeast Anticancer Drug Screen. Data for the bub3 strain (AID 167). Conditions: S. cerevisiae bub3 mutant strain, at 1.2 µM, stronger effect = higher value. The method, boiled down:
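Readout: yeast growth inhibition, expressed relative to vehicle-only wells. The test organism is a mutant strain from a panel with lesions in DNA repair or checkpoint genes.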
Regarding `CCCc1cc(C(=O)OCC)cc(CCC)c1O`, the growth inhibition was 0% (inactive).

Turning to `CC(C)[N+]([O-])(CCCNc1c2ccccc2nc2cccc([N+](=O)[O-])c12)C(C)C`, the growth inhibition is -14% (inactive).

Take `COc1cc2c3c(cccc3c1)C(=O)N(CCN(C)C)C2=O`: the growth inhibition is -13% (inactive).

For `NC(=O)NN=C(CS)CS`, the growth inhibition is 0% (inactive).

On to `Cc1ccc(NC(=O)/C(Cl)=C(\Cl)C(=O)O)cc1C`, for which the growth inhibition was 7% (inactive).

`CCN(CC)CC[n+]1ccc2c(C)c3[nH]c4ccc(O)cc4c3c(C)c2c1`: the growth inhibition is -10% (inactive).

Turning to `CC(CC(C)(C)[N+](C)(C)C)[N+](C)(C)C` (centres undefined), the growth inhibition is -2% (inactive).

Take `COc1ccc(OC)c2cc3ccccc3cc12`: the growth inhibition was 22% (inactive).

With `Nc1ncncc1C(C1=C(O)COC1=O)C1=C(O)COC1=O`, the growth inhibition is -2% (inactive).

`CSC1=NNC(SC)=NN1`: the growth inhibition was -12% (inactive).

As for `Cc1c(Cl)ccc2c1S(=O)(=O)c1cccc(Cl)c1-2`, the growth inhibition was -27% (inactive).

`[O-][n+]1c2ccc(O)cc2nc2ccc(Cl)cc21`: the growth inhibition was 5% (inactive).

For `COc1ccc2ccc3ccccc3c2c1C=O`, the growth inhibition was -2% (inactive).

With `Nc1ccc2c(c1)C(=O)c1cccc(N)c1C2=O`, the growth inhibition was -1% (inactive).

On to `O=C(c1ccc(Cl)cc1Cl)C(Cl)Cl`, for which the growth inhibition is -20% (inactive).

For the compound `COc1cc(C(=O)/C=C/c2ccccc2O)ccc1O`, the growth inhibition is -20% (inactive).

Take `O=Cc1cccc2ccc3ccccc3c12`: the growth inhibition is -7% (inactive).

Regarding `O=C(Nc1ccc(Cl)cc1)OCC#CCCl`, the growth inhibition is -1% (inactive).

As for `Cn1ccnc1Oc1ccc(Cl)cc1`, the growth inhibition was -6% (inactive).

For the compound `c1ccc2c(c1)C(=NCCCN1CCCCCC1)c1cccn1-2`, the growth inhibition is 0% (inactive).

With `C/C(=N\O)C1CC2C=C(C#N)C1N(Cc1ccccc1)C2` (centres undefined), the growth inhibition is -4% (inactive).

Consider `O=[N+]([O-])C(=C(Sc1ccccc1)Sc1ccccc1)C(Cl)=C(Cl)Cl`, for which the growth inhibition was 6% (inactive).

As to `CCCCCCCCCC/C=C\C(=O)O`, the growth inhibition was -6% (inactive).

As to `COc1ccc(N=C2C(=O)Nc3ccc(Br)cc32)cc1`, the growth inhibition is -7% (inactive).

Turning to `COc1ccccc1C(=O)OCC1CCCN2CCCCC12` (centres undefined), the growth inhibition was -9% (inactive).

Regarding `CC(C)(Br)C(=O)/C=C/c1ccc(Cl)c(Cl)c1`, the growth inhibition was -2% (inactive).

As to `Nc1ccccc1CC(O)C(=O)O` (centres undefined), the growth inhibition is 5% (inactive).

On to `CC(=O)N/N=C/C(C)(C)C(C)(C)/C=N/NC(C)=O`, for which the growth inhibition is -1% (inactive).

For `CN(C)c1nc2sc3c(c2c(=O)o1)CCCC3`, the growth inhibition is 27% (inactive).

With `CC(C)OC(=O)Oc1ccccc1OC(=O)OC(C)C`, the growth inhibition is 0% (inactive).

Consider `Cc1ccc(N)c(S)c1`, for which the growth inhibition is -35% (inactive).

On to `O=C(O)c1ccccc1NC(=S)c1ccccc1`, for which the growth inhibition was -16% (inactive).

Turning to `COC(=O)c1ccc(NCC2=CC(=O)C=CC2=O)cc1O`, the growth inhibition is -3% (inactive).

For the compound `NC(N)=N/N=C\c1c2ccccc2cc2ccccc12`, the growth inhibition is -43% (inactive).

Regarding `COC(=O)CSSCc1ccc([N+](=O)[O-])cc1`, the growth inhibition was 1% (inactive).

For the compound `CCS(=O)(=O)c1ccc(/C=C/C=N/NC(=S)NCC(C)C)cc1`, the growth inhibition is 3% (inactive).

Consider `N#CC(C(=O)Nc1ccccc1)C1=C(Cl)C(=O)c2ccccc2C1=O` (centres undefined), for which the growth inhibition was -49% (inactive).

On to `C[C@H](CCC(=O)NN)[C@H]1CC[C@H]2[C@@H]3CC[C@@H]4C[C@H](O)CC[C@]4(C)[C@H]3CC[C@]12C`, for which the growth inhibition is -3% (inactive).

Turning to `CC[n+]1ccc2c(C)c3[nH]c4ccc(O)cc4c3c(C)c2c1`, the growth inhibition was -19% (inactive).

Source of the values: PubChem BioAssay (NCI).
